Activity calls are given as the source filed them.
Assays:
[1] = test system: PRMT1 (protein arginine N-methyltransferase 1); experiment: small molecules binding arginine methyltransferase PRMT1 – biochemical, small-molecule microarray, 635 nm fluorescence, primary screen (AID 1088); details: higher = more signal;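 also: binding of Prmt1 protein to compounds spotted on small-molecule microarray slides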
[2] = growth effects on S. cerevisiae YJM789 – YJM789 clinical isolate, OD600, 24 h, basal, primary screen (AID 1089); details: higher = more signal, called active from +8 up or from −8 down;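 also: growth of clinical yeast isolate S. cerevisiae YJM 789 seeded 1000 cells per well; test concentration not given here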
[3] = S. pombe growth modifiers, basal conditions – strain 972, OD600, 24 h, no modulator, primary screen (AID 1090);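 also: basal condition with compound alone and no growth modifier present; test concentration not given here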; details: S. pombe 972 growth, higher = more signal, called active from +8 up or from −8 down
[4] = budding yeast growth modifiers under rapamycin – strain BY4716, OD600, 96 h, primary screen (AID 1091); also: test concentration not given here; details: S. cerevisiae BY4716 + rapamycin, higher = more signal, called active from +8 up or from −8 down
[5] = molecular target: Torsin-1A-interacting protein 2 (Homo sapiens) (UniProt Q8NFQ8); experiment: small molecules binding lysate-expressed LULL1 – cell lysate, human LULL1 lysate, 635/667 nm fluorescence, primary screen (AID 1092); details: small-molecule microarray, hLULL1 lysate binding, 635 nm fluorescence; higher = more signal;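 also: probe is lysate of COS7 cells overexpressing human LULL1; score merges per-feature 667 nm fluorescence with signal-to-noise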
[6] = optical density change of DRC41 E. coli – strain DRC41, OD650, 24 h, E. coli filamentation project, primary screen (AID 1093);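 also: MC1000 strain lacking acrAB efflux and sulA so SOS filamentation is blocked; test concentration not given here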; details: E. coli DRC41 growth, higher = more signal, called active from +8 up or from −8 down
[7] = probe aLefty2 binding to arrayed compounds – biochemical, biotinylated probe, 635/667 nm fluorescence, primary screen (AID 1094); details: small-molecule microarray, higher = more signal;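 also: score merges spot fluorescence near 667 nm with spot signal-to-noise ratio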
[8] = test system: Noggin (protein binding on small-molecule microarray); experiment: small molecules binding Noggin protein – biochemical, 635/667 nm fluorescence, primary screen (AID 1095); details: 635 nm fluorescence, higher = more signal;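 also: score merges 667 nm feature fluorescence with signal to noise over triplicate slides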
[9] = molecular target: Neurogenic locus notch homolog protein 3 (Homo sapiens) (UniProt Q9UM47); experiment: small molecules binding NOTCH3 protein – biochemical, 635/667 nm fluorescence, primary screen (AID 1096); details: small-molecule microarray, 635 nm fluorescence, higher = more signal
[10] = probe aEGFR binding to arrayed compounds – biochemical, biotinylated probe, 635/667 nm fluorescence, primary screen (AID 1097); details: small-molecule microarray, higher = more signal;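 also: probe is a biotinylated anti-EGFR antibody binding compounds printed on slides; score combines fluorescence near 667 nm and signal to noise of each spot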

Sequence of Torsin-1A-interacting protein 2 (Homo sapiens) (Q8NFQ8 whole entry, looked up): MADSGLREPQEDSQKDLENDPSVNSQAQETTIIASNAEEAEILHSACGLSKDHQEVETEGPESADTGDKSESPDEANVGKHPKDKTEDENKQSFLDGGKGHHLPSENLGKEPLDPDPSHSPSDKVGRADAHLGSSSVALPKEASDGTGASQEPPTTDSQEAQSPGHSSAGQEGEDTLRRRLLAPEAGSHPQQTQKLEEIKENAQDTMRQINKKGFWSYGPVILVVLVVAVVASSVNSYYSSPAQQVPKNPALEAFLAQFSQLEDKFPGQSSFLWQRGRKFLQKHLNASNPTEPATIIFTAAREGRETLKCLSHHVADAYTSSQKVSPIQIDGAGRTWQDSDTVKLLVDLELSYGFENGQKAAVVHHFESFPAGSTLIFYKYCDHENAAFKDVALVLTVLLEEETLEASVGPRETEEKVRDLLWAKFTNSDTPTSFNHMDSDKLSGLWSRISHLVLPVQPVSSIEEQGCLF
Sequence of Neurogenic locus notch homolog protein 3 (Homo sapiens) (Q9UM47 whole entry, looked up): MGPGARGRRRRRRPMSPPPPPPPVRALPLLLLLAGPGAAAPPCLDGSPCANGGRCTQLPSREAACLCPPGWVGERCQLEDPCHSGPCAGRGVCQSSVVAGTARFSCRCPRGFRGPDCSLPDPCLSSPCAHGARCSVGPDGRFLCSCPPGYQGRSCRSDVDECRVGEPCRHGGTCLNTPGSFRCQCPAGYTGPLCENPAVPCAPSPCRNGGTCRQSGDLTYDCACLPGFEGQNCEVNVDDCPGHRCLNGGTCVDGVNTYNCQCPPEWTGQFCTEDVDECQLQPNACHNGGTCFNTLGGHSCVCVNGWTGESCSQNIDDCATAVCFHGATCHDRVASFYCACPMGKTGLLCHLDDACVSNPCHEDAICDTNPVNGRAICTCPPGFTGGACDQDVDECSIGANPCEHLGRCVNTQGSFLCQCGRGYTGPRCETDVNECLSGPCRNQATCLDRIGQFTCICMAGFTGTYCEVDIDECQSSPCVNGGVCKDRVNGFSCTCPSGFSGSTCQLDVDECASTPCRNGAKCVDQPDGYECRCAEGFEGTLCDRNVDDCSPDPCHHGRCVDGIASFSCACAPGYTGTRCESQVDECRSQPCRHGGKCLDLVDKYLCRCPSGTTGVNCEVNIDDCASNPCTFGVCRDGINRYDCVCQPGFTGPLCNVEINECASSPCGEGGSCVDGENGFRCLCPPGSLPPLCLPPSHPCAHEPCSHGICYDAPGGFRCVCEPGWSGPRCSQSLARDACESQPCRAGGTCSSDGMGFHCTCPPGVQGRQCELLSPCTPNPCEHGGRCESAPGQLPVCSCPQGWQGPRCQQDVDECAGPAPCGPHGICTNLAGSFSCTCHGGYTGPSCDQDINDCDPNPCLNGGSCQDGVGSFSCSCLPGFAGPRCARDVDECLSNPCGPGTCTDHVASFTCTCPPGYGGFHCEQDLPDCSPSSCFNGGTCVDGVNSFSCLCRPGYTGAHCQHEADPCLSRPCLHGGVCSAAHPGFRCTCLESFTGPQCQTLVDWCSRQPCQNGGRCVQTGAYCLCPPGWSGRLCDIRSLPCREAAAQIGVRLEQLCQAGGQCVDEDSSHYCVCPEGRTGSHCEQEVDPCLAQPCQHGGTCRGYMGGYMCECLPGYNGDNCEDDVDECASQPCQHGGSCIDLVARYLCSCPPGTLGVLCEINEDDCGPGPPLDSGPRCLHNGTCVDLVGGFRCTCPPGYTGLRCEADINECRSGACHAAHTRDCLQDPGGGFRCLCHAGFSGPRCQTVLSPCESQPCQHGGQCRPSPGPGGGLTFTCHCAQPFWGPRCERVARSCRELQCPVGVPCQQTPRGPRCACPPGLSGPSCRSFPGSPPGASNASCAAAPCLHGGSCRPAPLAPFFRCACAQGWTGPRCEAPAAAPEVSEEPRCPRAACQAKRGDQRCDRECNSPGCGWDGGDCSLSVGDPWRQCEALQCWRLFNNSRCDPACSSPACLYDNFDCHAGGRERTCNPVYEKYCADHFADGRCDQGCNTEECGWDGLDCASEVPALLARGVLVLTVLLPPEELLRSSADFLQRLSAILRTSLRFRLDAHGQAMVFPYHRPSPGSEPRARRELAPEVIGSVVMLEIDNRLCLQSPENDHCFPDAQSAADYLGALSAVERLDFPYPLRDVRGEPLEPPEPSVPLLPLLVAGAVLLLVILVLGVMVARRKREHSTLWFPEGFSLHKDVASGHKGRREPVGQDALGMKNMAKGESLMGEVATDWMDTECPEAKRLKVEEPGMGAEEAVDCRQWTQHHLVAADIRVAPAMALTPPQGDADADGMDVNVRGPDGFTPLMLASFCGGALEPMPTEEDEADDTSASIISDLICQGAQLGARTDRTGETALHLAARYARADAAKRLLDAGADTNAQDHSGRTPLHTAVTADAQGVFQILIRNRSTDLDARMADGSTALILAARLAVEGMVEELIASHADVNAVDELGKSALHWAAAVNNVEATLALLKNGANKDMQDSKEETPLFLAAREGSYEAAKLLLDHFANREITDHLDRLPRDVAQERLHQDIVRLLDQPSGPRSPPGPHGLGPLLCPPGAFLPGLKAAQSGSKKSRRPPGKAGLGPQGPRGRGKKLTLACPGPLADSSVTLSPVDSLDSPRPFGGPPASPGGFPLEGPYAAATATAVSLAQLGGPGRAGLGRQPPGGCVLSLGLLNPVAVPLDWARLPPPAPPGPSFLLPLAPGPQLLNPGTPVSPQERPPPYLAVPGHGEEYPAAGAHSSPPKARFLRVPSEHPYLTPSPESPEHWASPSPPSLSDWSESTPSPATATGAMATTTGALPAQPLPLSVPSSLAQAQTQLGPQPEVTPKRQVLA

| Compound | composite z-score [1] | z-score [2] | z-score [3] | z-score [4] | composite z-score [5] | z-score [6] | composite z-score [7] | composite z-score [8] | composite z-score [9] | composite z-score [10] |
| --- | --- | --- | --- | --- | --- | --- | --- | --- | --- | --- |
| C=C(COC)C(=O)CC[C@H](OC(=O)c1ccccc1-c1ccccc1C(=O)O)c1cccc(OCCO)c1 | 1.54 | -22.6 (active) | -20.5 (active) | -3.63 (inactive) | 4.32 | 0.573 (inactive) | -0.195 | 2.09 | 0.985 | 0.0004 |
| COC(=O)Cn1c(C(=O)N2CCCC2)cc2c1C[C@H]1CN(C(=O)c3ccccc3)[C@@](Cc3ccc(OC)cc3)(C(=O)OC)[C@@H]21 | -0.709 | 0.742 (inactive) | 1.39 (inactive) | 2.75 (inactive) | 3.24 | -0.485 (inactive) | 0.531 | -1.02 | 1.13 | 0.434 |
| Cc1ccc(S[C@]2(C(=O)NC(C)C)CC(=O)N(Cc3cc(C(F)(F)F)cc(C(F)(F)F)c3)[C@@H]2c2ccc(CO)cc2I)cc1 | 1.26 | -0.698 (inactive) | -2.47 (inactive) | 1.2 (inactive) | 2.04 | 0.715 (inactive) | -0.0544 | -0.147 | -0.513 | -0.317 |
| C[C@@H]1CC[C@H]2C(=O)N3CCC[C@H]3C(=O)N2[C@H]1c1ccc(Br)cc1 | -0.455 | 0.233 (inactive) | -0.228 (inactive) | -0.0146 (inactive) | 0.178 | 0.784 (inactive) | -0.207 | 0.49 | -0.383 | -0.166 |
| COc1cc(Cc2cc3c(c(CCc4ccccc4)n2)[Si](C(C)C)(C(C)C)OC3)cc(OC)c1OC | 0.735 | 0.238 (inactive) | -0.226 (inactive) | 0.0563 (inactive) | -0.244 | -1.02 (inactive) | -0.184 | 0.684 | 0.483 | 0.286 |
| CCC1=C2CN(Cc3ccccc3Br)[C@@H]([C@@H](O)Cc3ccccc3)C2C=CCC1 (stereo not given in full) | 1.24 | -0.828 (inactive) | -5.56 (inactive) | -1.13 (inactive) | 2.11 | 0.777 (inactive) | -0.125 | 0.515 | 1.05 | -0.0981 |
| CCCC[C@@H]1C[C@H]1[C@@H](NC(=O)c1ccccc1)c1ccccc1C(F)(F)F | 1.03 | 0.261 (inactive) | 0.367 (inactive) | 0.0237 (inactive) | 3.38 | 0.151 (inactive) | 0.198 | 0.0984 | 0.961 | -0.123 |
| CN(C)C(=O)[C@@]1(Cc2ccccc2N=[N+]=[N-])N=C(c2ccc(OCCCO)cc2)O[C@H]1c1ccccc1CN=[N+]=[N-] | 1.56 | -1.92 (inactive) | -1.62 (inactive) | 1.62 (inactive) | 3.57 | 0.859 (inactive) | 0.839 | 1.35 | 1.06 | 0.355 |
| CCN1C(C)=C(C(=O)OC)[C@@H](c2ccccc2)N2C(=O)[C@@]3(C(=O)OC)O[C@@]12[C@@H]1C(=O)N(C)C(=O)[C@@H]13 | 0.962 | -0.444 (inactive) | -0.76 (inactive) | 1.74 (inactive) | 1.44 | -0.0517 (inactive) | -0.122 | 0.584 | 0.333 | 0.0692 |
| COCC(=C=CC[C@H](O)c1ccc(OCCO)cc1)C[C@H](O)c1ccccn1 | 0.546 | 0.725 (inactive) | -1.05 (inactive) | -0.352 (inactive) | 1.38 | 1.06 (inactive) | -0.0216 | 0.0559 | -0.457 | -0.235 |
| CCOC(=O)C1=CC[C@@H](c2ccc(-c3ccc(OCc4ccccc4)cc3)c(OC)c2)N(S(=O)(=O)c2ccc(C)cc2)[C@H]1c1ccccc1 | 1.46 | -0.534 (inactive) | -1.27 (inactive) | 3.66 (inactive) | 2.93 | -0.0642 (inactive) | 0.158 | 0.73 | 1.09 | -0.0255 |
| CC(C)=C1C(=O)C(c2ccccc2)=C2CN3C(=O)N(CCc4ccccc4)C(=O)[C@]3(Cc3ccccc3)[C@H]21 | -0.632 | 0.637 (inactive) | 0.927 (inactive) | 0.867 (inactive) | 1.15 | -0.901 (inactive) | 0.213 | -0.974 | -0.546 | -0.138 |
| COCCOC(=O)N1C(=O)[C@@]2(c3cc(C#CCCO)ccc31)[C@H](c1ccc(O)cc1)N1[C@H](c3ccccc3)[C@H](c3ccccc3)OC(=O)[C@H]1[C@@H]2C(=O)Nc1nc2ccccc2s1 | 1.55 | -0.123 (inactive) | -0.239 (inactive) | 0.691 (inactive) | 2.84 | 1.74 (inactive) | -0.0283 | 1.39 | 1.09 | 0.0082 |
| CCOC(=O)C[C@H]1[C@H](OC(=O)c2cc3ccccc3oc2=O)[C@@H](NC(=O)c2ccc3ccccc3c2)c2cc(OCCCO)ccc2N1C(=O)c1ccc2ccccc2n1 | 0.154 | -0.653 (inactive) | -0.777 (inactive) | -0.31 (inactive) | 0.868 | 2.45 (inactive) | -0.225 | 0.956 | 1.03 | 0.0768 |

Source: PubChem BioAssay
